Chronic BCR inh: qHTS Assay to Find Inhibitors of Chronic Active B-Cell Receptor Signaling; ABC-DLBCL IkBa-CBG/CBR reporter, luminescence ratio, 4 h; actives 0.05% (n = 340,000); Potency, µM (doses to about 46.1 µM), for inactives: at the top dose activity change, negative = inhibition, usual class: inhibitors; active = well fitted inhibition curve with a large enough effect in the signal ratio, with a control signal flat, not every such curve was filed as active; inconclusive = small, poorly fitted or top-dose-only effect, or effect the other way, or a change in a side signal; the % refers to the signal ratio;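 note: potency is the fitted concentration of half-maximal effect; plate controls were basal doxycycline-induced cells for no effect and cells given 10 µM MG132 for full effect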
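Cell line TMD8 (human ABC DLBCL), stably expressing tet-inducible CBG68-IkBa fusion and CBR; IMDM/0.5% FBS; cpd up to 46 uM; dox induction, 4 h, 37C/5% CO2; dual luminescence; green/red ratio; MG132 control.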
PINK1 expr mod: A Quantitative High throughput Screen to Identify Chemical Modulators of PINK1 Expression. PINK1 immunofluorescence, high-content cytometry, 24 h. Potency, µM (doses to about 76.6 µM), for the others: at the highest dose activation (PINK1 increase), actives largely listed as activators. actives 0.2% (n = 410,000); active = well fitted activation curve with a large enough effect; inconclusive = small, poorly fitted or top-dose-only effect; cell line not stated here; note: potency is the fitted concentration of half-maximal effect; % of control where 0% means no effect; nearly all actives have a fitted effect of over 65% in size
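Compound titrations (5 concentrations, 24 h) on a stable cell line; DMSO and CCCP controls. Endpoint: fixed-cell PINK1 immunofluorescence with mitochondrial, cell and nuclear markers, scanned by microplate cytometer.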
PKM2 act: qHTS Assay for Activators of Human Muscle isoform 2 Pyruvate Kinase. Pyruvate kinase PKM (Homo sapiens), P14618. purified PKM2, Kinase-Glo ATP luminescence, activation; response scale: 0% is enzyme alone, no compound. Potency, µM (top dose mostly 57.5 µM), for the others: at the highest dose activation, hits mostly activators. actives 0.34% (n = 260,000); note: potency is the fitted concentration of half-maximal effect; % is set by controls: 0 for no effect and ±100 for the full control effect; nearly all actives have a fitted effect of over 55% in size
Target sequence (P14618 whole entry, looked up, canonical isoform): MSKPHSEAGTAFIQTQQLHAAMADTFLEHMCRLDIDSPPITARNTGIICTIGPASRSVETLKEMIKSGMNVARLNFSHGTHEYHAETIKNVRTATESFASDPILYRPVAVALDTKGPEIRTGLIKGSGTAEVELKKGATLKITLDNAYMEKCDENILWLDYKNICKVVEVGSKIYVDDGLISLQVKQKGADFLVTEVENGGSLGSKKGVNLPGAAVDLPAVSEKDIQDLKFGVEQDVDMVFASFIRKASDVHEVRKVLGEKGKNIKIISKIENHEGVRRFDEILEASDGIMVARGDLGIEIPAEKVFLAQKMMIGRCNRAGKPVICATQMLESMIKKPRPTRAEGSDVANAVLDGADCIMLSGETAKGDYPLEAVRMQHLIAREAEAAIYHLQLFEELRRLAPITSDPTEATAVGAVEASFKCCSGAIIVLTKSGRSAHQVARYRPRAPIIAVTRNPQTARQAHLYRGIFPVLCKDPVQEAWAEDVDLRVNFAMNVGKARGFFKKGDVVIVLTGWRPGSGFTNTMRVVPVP
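Kinase-Glo luminescence reports ATP generated from ADP (0.1 mM) and PEP (0.5 mM) by purified hPK-M2 after 1 h at room temperature, pH 7.2 imidazole buffer; intermediate enzyme activity allows detecting inhibitors and activators.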
B2AR arrestin: qHTS assay of beta-arrestin-biased ligands of beta2-adrenergic receptor. Beta-2 adrenergic receptor (Homo sapiens), P07550. AID 492947, 2010. Potency, µM (top dose mostly 46.1 µM), for the others: top-dose activation, usual class: activators. beta-arrestin recruitment to beta2AR, cell-based reporter. actives 0.02% (n = 330,000);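 note: potency is the fitted concentration of half-maximal effect; 0% = DMSO controls and full agonism = EC100 isoproterenol or metaproterenol; nearly all actives have a fitted effect of over 65% in size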
Pin1 inhibitor: qHTS Assay to Find Inhibitors of Pin1 | AID 504891, 2011 | Pin1 FP peptide displacement, HiFluor488, 10 min | actives 0.009% (n = 390,000) | Potency, µM (doses to about 115 µM), inactives show top-dose activity, negative = inhibition, actives largely listed as inhibitors; active = well fitted inhibition curve with a large enough effect in the polarisation, with a control signal flat, not every such curve was filed as active; inconclusive = small, poorly fitted or top-dose-only effect, or effect the other way, or a change in a side signal; inactive = no such curve, though single readings can be large or run the other way; the % refers to the polarisation; note: potency is the fitted concentration of half-maximal effect; % is set by controls: 0 for no effect and ±100 for the full control effect
miR-21 act: qHTS Assay for Modulators of miRNAs and/orActivators of miR-21 | HeLa miR-21 FLuc reporter, luciferase, 48 h | Potency, µM (doses to about 38.3 µM), inactives show top-dose activity change, positive = activation, most hits filed as activators | 340,000 tested, under 10 active | AID 2288, 2010;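 note: % of control where 0% means no effect; miR-21 action dims this reporter so a rising signal means less miR-21 action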
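Using DMEM plus 10% FBS, HeLa miR-21-FLuc cells are incubated with test compounds (final up to about 40uM) for 48 hours; firefly luciferase signal is then imaged following reagent-mediated lysis.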
HeLa viability: Secondary assay for Activators of Human Pyruvate Kinase M2 isoform - Cell Titer Glo cytotoxicity assay; shares compounds with PKM2 act; HeLa viability, CellTiter-Glo ATP luminescence, 24 h; activity change, negative = cytotoxicity, % at 57.5 µM; 230 tested, under 10 active; AID 1898, 2009; note: % of control where 0% means no effect
An asterisk follows results filed as active; ? = inconclusive; . = not tested or not shown; [ ] = remark or other dose. Shown are actives, neighbours in structure and some others; about 0.46% of the full set was active somewhere. Unless noted, calls come from the whole dose curve; as a rule, active = well fitted curve in the direction sought with a large enough effect; inconclusive = small, poorly fitted or top-dose-only effect, or another doubt; inactive = no such curve, though single readings can be large; an effect the other way counts as inactive or inconclusive.

SMILES | Chronic BCR inh | PINK1 expr mod | PKM2 act | B2AR arrestin | Pin1 inhibitor | miR-21 act | others
C=CCNC(=S)N/N=C/c1ccc(C(C)(C)C)cc1 | 11.2µM* | 4.6% | -14.2% | ? | -0.8% | 4.1%
O=C(NCc1cccs1)C1CCN(S(=O)(=O)c2cccs2)CC1 | -7.1% | 1.5%[38.3 µM] | 15.8µM* | -0.1% | 10.3% | -1.1%
Cc1ccc(NS(=O)(=O)c2cc3c(cc2-c2ccco2)NC(=O)CO3)cc1C | . | . | . | . | 5.0% | .
O=S(=O)(c1ccc2c(c1)OCCO2)N1CCN(S(=O)(=O)c2cc(F)c(F)cc2F)CC1 | . | . | . | . | -1.9% | . | HeLa viability=-5.0
N#C/C(=N\Nc1ccccc1Cl)C(=O)c1ccccc1 | ? | ? | -1.0% | -1.1% | -0.2% | -9.6%
CCn1c(N)c(C(=O)NCc2ccco2)sc1=S | -13.3% | -0.2% | 3.55µM* | -1.1% | -1.8% | -15.3% | HeLa viability=-25.5
O=C(NCCCc1cnc[nH]1)NCCCN(Cc1ccc(Cl)c(Cl)c1)c1ccc(Br)cn1 | . | . | . | . | 10.0% | .
C=CCn1c(SCC(N)=O)nc2scc(-c3ccc(C)o3)c2c1=O | 17.1% | -2.2% | 31.6µM* | 0.8% | 10.8% | -83.1%
Cc1ccc(S(=O)(=O)NC(C)(C)CN2CCC(Cc3ccccc3)CC2)cc1 | 2.8% | 39.8µM* | 2.9% | 1.1% | -6.2% | 25.0%
Cc1occc1C(=O)N/N=C/C1=C(N2CCOCC2)C(=C\c2ccc(Cl)cc2Cl)/CC1 | ? | 31.6µM* | -2.9% | 0.8% | ? | -42.7%
CCOC(=O)c1c(-c2ccc(C)o2)csc1NC(=O)CSc1nnc(C)s1 | 2.6% | -3.9%[38.3 µM] | 12.6µM* | 0.4% | 17.8% | -0.8%
COc1ccc(S(=O)(=O)c2ccc(O)cc2)cc1 | ? | 1.6% | 4.47µM* | -0.6% | 3.4% | 6.1% | HeLa viability=0.2
CCCCNc1c(-c2ccc(OC)c(SC(C)CC)c2)nc2cc(C)ccn12 (configuration not stated) | ? | 14.7% | . | 0.1% | ? | .
Cn1ncc(Cl)c1C(=O)N1CCC(Cc2ccccc2)CC1 | -1.6% | 0.3% | 22.4µM* | -0.3% | -10.9% | -1.7%
Cn1nnnc1Sc1ncnc2scc(-c3ccc4c(=O)ccoc4c3)c12 | . | . | . | . | -4.0% | .
Cc1ccc(CN(CC2CCCO2)C(=O)CN2C(=O)C(C(C)C)Oc3ccccc32)o1 (configuration not stated) | -1.2% | 6.2%[38.3 µM] | 31.6µM* | 0.1% | 3.5% | 4.8%
COc1ccc(-c2nc3ccc(Br)cn3c2Cc2ccccc2)cc1OC | . | 18.6% | . | . | . | .
N#Cc1nc(NCC(F)F)c2ncn(-c3cccc(Cl)c3)c2n1 | . | . | . | . | 14.0% | .
Cc1ccc(/C=C/C(=O)N2CCN(S(=O)(=O)c3ccc(C)c(C)c3)CC2)o1 | 4.2% | 3.5% | ? | 11.2% | 33.2% | -3.0%
Cc1[nH]c(=O)[nH]c(=O)c1NC(=O)c1sc2nc3c(C)cccc3cc2c1N | ? | 1.5% | -2.1% | -1.3% | ? | 8.3%
CC(=O)/C=C\c1ccccc1OC(=O)c1cc2ccccc2oc1=O | 0.0% | -1.3% | 1.2%[11.5 µM] | 0.1% | 2.7% | -7.4%
C=CCNC(=S)NNC(=O)COc1ccc2cc(Br)ccc2c1 | ? | -3.1% | -0.4% | -0.2% | 7.8% | -67.3%
O=S(=O)(c1ccc2c(c1)OCCO2)N1CCN(S(=O)(=O)c2ccc(F)cc2F)CC1 | . | . | . | . | -5.6% | . | HeLa viability=0.0

Compound activity: PubChem BioAssay, National Center for Advancing Translational Sciences (NCATS)
